This is part of a sample that, as a whole, favours compounds with a hit. Of some 83,000 tested, about 20% had one in any assay.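 Plates (96-well) were seeded with cells, treated with compound at one concentration, and incubated for 48 hours before percent growth was determined.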 Unmarked numbers belong to inactive results. Active and inactive are the calls of the source. Rule for the calls: active = growth percent below 10; inactive = the rest.

This experiment relates to HL-60(TB) leukemia. The experiment in a line: NCI-60 one-dose screen, 48 h (100 = growth as untreated, 0 = no growth, -100 = all killed). The settings on record: 10 µM unless noted.
For the compound `COCCOc1ccc(-c2nc3ccc(-c4nc5ccc(N6CCN(C)CC6)cc5[nH]4)cc3[nH]2)cc1`, the growth was 3.73% (active).
Consider `CC(C)C[C@H](NC(=O)[C@H](Cc1ccccc1)n1ccc(N2CCCCC2)cc1=O)B(O)O`, for which the growth was 1.9% (active).
Under `CCCCOc1ccc(/C=N/Nc2cc(C)nc3ccc(Br)cc23)cc1` stands 1.52% (active).
Consider `C#CC(C)(O)[C@@H]1C[C@H](CC(=O)O)C1(C)C` (stereo not given in full), for which the growth was 113%.
As to `COC(=O)c1nc(-c2ccccc2)oc1S(=O)(=O)NCC(c1ccc(Cl)cc1)N1CCOCC1` (stereo not given), the growth is 4.12% (active).
As to `COC(=O)/C(=C\c1ccc(OC)cc1)C(=O)N1c2ccccc2Sc2ccccc21`, the growth was 16.5%.
For the compound `CN1C(=O)N(C)C2C1NN=c1s/c(=C\c3ccc([N+](=O)[O-])cc3)c(=O)n12` (stereo not given), the growth is 7.14% (active).
As to `O=[n+]1c2ccccc2n([O-])c2cc(Cl)ccc21`, the growth is -0.993% (active).
Under `COC(=O)[C@@H]1CCCN1C(=O)[C@H]1CCCN1C(=O)[C@@H](Cc1c[nH]c2ccccc12)NC(=S)Nc1cc(C(F)(F)F)cc(C(F)(F)F)c1` stands 12.2%; under `Cc1nc2cc(Nc3nc(N4CCCCC4)nc(N4CCOCC4)n3)ccc2n1Cc1ccccc1`, 75%; under `C=CCCC1(C)NC(=O)NC1=O` (stereo not given), 97.7%.
Turning to `CCN(CC)CCC(CNc1ccnc2cc(Cl)ccc12)c1ccc(Cl)cc1` (stereo not given), the growth is -53.9% (active).
Under `CCOC(=O)CCC(NC(=O)c1ccc(N)cc1)C(=O)OCC` (stereo not given) stands 102%; under `COc1ccc(-c2cnc3ccccc3n2)cc1`, 97%; under `O=C(Nc1ccc(-n2ccc3c(NC(=O)c4ccccc4)ncnc32)cc1)Nc1ccc(Cl)c(Cl)c1`, 62.1%.
The value for `CCCN1CC(c2ccc(OC)c(OC)c2)=C(c2cn(C(=O)OCC)c3ccccc23)C1=O` was 33.2%.
The value for `Cc1ccc(S(=O)(=O)OC[C@]23CCC(C)(C)C[C@H]2C2=CC[C@@H]4[C@@]5(C)CCCNC(C)(C)[C@@H]5CC[C@@]4(C)[C@]2(C)CC3)cc1` was 24.5%; that for `COc1ccc(/C(C)=C(\c2ccc(OCCN3CCOCC3)cc2)c2ccc(OC(=O)C3CCCCC3)cc2)cc1` was 126%.
As to `COc1c(B(O)O)cccc1-c1nc2ccc3[nH]ncc3c2c2c1C1CCC2C1` (stereo not given), the growth is 20%.
Regarding `N#Cc1ccc(-c2ccc(COc3ccc(CC4SC(=O)NC4=O)cc3)cc2)cc1` (stereo not given), the growth is 70.5%.
Take `CCC1N=C(N)N=C(N)N1c1ccc(Cl)cc1` (stereo not given): the growth is 75.4%.
Take `O=C(Nc1nc(-c2ccccc2Cl)cs1)c1cc(-c2ccc(Br)cc2)nc2ccccc12`: the growth was 37.2%.
Under `O=C(Nc1c2ccccc2nc2ccccc12)c1ccccc1CN1C(=O)c2ccccc2C1=O` stands 38.9%; under `Cn1c2c(Cl)c(Cl)ccc2c2c(C#N)c[nH]c(=O)c21`, 107%; under `CN1CCCCC1CCN1c2ccccc2Sc2ccc(Cl)cc21` (stereo not given), 42.1%.
With `CCOC(=O)c1c(C)oc2ncnc(N3CCN(C(=O)COc4ccc(SC)cc4)CC3)c12`, the growth is 97.2%.
As for `COC(=O)Nc1ccc2ccc3c(NC(=O)OC)ccc4ccc1c2c43` (tested in a mixture with another compound), the growth is 33.8%.
Consider `S=C(Sc1ccc(Cl)cc1)Sc1ccc(Cl)cc1`, for which the growth is -63.7% (active).
Consider `CCO/C=N/NC(=O)c1ccncc1`, for which the growth is 102%.
With `O=C(O)C(c1ccccc1)C(O)c1ccccc1` (stereo not given), the growth was 97.8%.
With `OCc1cccc2ccccc12`, the growth was 93.5%.
For the compound `CC(C)(C)c1cc(C(=O)N2CCC(C(=O)NCCN)CC2)cc(C(C)(C)C)c1`, the growth was 90.5%.
Under `COc1c(C)c2c(c(O)c1C/C=C(\C)CCC(=O)OCCN1CCOCC1)C(=O)OC2` stands 36.7%.
For `COC(=O)[C@H](CSC)N(C)C(=O)[C@@H]1CSSC[C@@H](NC(=O)c2nc3ccccc3cc2O)C(=O)NCC(=O)N1C`, the growth was 0.567% (active).
In the case of `Cc1[nH]c(-c2ccc3cc[nH]c3c2)c2c1C(=O)CCCC2`, the growth was 20.5%.
For the compound `CC(=O)OCC1OC(OC2C(COC(C)=O)OC(OCCC[S-])C(OC(C)=O)C2OC(C)=O)C(OC(C)=O)C(OC(C)=O)C1OC(C)=O.[Au+].c1ccc(CN2[CH-]N(Cc3ccccc3)C(c3ccccc3)=C2c2ccccc2)cc1` (stereo not given), the growth is 13.6%.
Consider `O=C(NCCNc1nccc(-c2c(-c3cccc(O)c3)nc3sccn23)n1)c1ccccc1`, for which the growth was 93.3%.
Under `CCC(=O)NC1=C(Cl)C(=O)C(NC(=O)CC)=C(Cl)C1=O` stands -51.1% (active).
With `N#Cc1c(N)nc2c(c(-c3ccc(Cl)cc3)nn2-c2ccccc2)c1C#N`, the growth was 98.9% [100 µM].
For `COc1cc(CC(=O)c2ccc(O)c(OC)c2)ccc1O`, the growth was 87%.

The values are drawn from PubChem BioAssay (NCI).
